Screening results (PubChem BioAssay)
Shown are actives, neighbours in structure and some others; about 2.7% of the full set was active somewhere.
CF NFkB inh: blocks PAF-induced NF-kB reporter in cystic fibrosis cells. KKLEB NF-kB-GFP reporter, GFP fluorescence overnight. inhibition, % at 5 µM. hit rate 0.86% among 360,000. AID 588850;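 active = at least 50% inhibition at 5 µM, scaled per plate between neutral and stimulator controls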;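 also: PAF is a Pseudomonas aeruginosa culture filtrate used as stimulus; plate controls were PAF-stimulated DMSO wells for no effect and unstimulated DMSO wells for full effect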
MITF TRPM1 inh: inhibitors of MITF-driven TRPM1 promoter in melanoma cells. SK-MEL-5 TRPM1 promoter luciferase, 24 h. hit rate 0.83% among 330,000. inhibition, % at 12.5 µM;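 active = mean inhibition across replicates of 60% or more, whatever share of single replicates reaches that level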
HIF-2a block: blocks HIF-2a reporter activity; 786-0 RCC cells HIF-2a reporter, luciferase luminescence, overnight; inhibition, % at 18.8 µM; hit rate 0.72% among 360,000; AID 624352;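 active = inhibition of the luminescence signal of 40% or more relative to plate controls, in a single-dose primary screen at 18.75 µM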
Shn3 inh set2: reduces Shn3 3'UTR luciferase signal in osteoblasts; hit rate 0.52% among 360,000; Clone20 osteoblast Shn3 3'UTR firefly luciferase, 24 h; inhibition, % at 12.5 µM;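 active = mean inhibition of at least 75% with every replicate also reaching 75%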;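 also: 0% = median of neutral control wells and 100% = pilot-screen positive control compound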
KKLEB tox: reduces viability of KKLEB cystic fibrosis airway cells; AID 602141; KKLEB CF airway cells viability, ATPlite luminescence, overnight; hits give low values; cells stimulated with P. aeruginosa culture filtrate; hit rate 0.36% among 360,000; activity change (cytotoxicity), % at 5 µM;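 active = corrected activity change at or below -50% at 5 µM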
Peg3 prom inh: Peg3 promoter activity inhibition | HeLa PEG-Prom luciferase reporter, luminescence, overnight | inhibition, % at 20 µM | hit rate 1.7% among 360,000 | AID 588405;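 active = inhibition of at least 50% at 20 µM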
The depositor's hits bear a star; ? = inconclusive; . = not tested or not shown.

SMILES	CF NFkB inh	MITF TRPM1 inh	HIF-2a block	Shn3 inh set2	KKLEB tox	Peg3 prom inh
COc1ccc(NC(=O)Nc2nnc([C@@H]3C[C@H](O)[C@@H](CO)O3)s2)cc1	-30	.	13	-8	3	-11
CCOC1=C2[C@H](c3ccccc3)N(S(=O)(=O)c3ccc(C)cc3)C(C(C)(C)C)[C@H]2C(C#N)(C#N)C(C#N)(C#N)C1 (stereo partly specified)	67*	.	49*	87*	-28	78*
O=C(N/N=C\c1c(O)ccc2ccccc12)c1ccc(O)cc1	9	36	-62	91*	-12	39
O=C1CSC(c2ccc3c(c2)OCO3)N1c1ccc(Oc2ccccc2)cc1 (stereo unspecified)	4	14	26	-2	-97*	12
O=C(NCc1ccc(F)cc1)c1cc(C2CCCCN2C(=O)CCCc2ccccc2)on1 (stereo unspecified)	-19	.	10	21	1	8
NC(=O)/C=C/C(=O)Nc1ccc(Cl)cc1	-5	2	13	-2	-12	63*
CCCN(CCC)Cc1c(C(=O)N/N=C/C(C)=C\c2ccco2)nnn1-c1nonc1N	34	69*	15	3	-26	38
CNc1nc(Nc2ccc(C)cc2C)c2sccc2n1	9	.	6	61	-4	21
COc1cc(/C=N/NC(=O)CCn2cnc(-c3ccccc3)c2-c2ccccc2)ccc1O	-8	2	20	-4	4	53*
CC(=O)Nc1cccc(-c2ccnc3c2CC(C(=O)Nc2cccc(Oc4ccccc4)c2)O3)c1 (stereo unspecified)	-16	.	22	5	5	51*
Nc1sccc1C(=O)N1CCN(c2ccccc2)CC1	.	.	-5	.	.	.
COC(=O)N/N=C/c1ccc(OS(=O)(=O)c2ccc(C)cc2)c(OC)c1	-9	-1	19	2	-1	28
Cc1cn([C@H]2C[C@H](O)[C@@H](CNCc3cccc(OC4CCCC4)c3)O2)c(=O)[nH]c1=O	-20	.	11	-16	9	-4
COc1ccc(-c2nc(CS(=O)CC(=O)NCc3ccco3)c(C)o2)cc1 (stereo unspecified)	-4	18	-9	1	4	-17
CCOC(=O)c1c2ccc(OCC(=O)N/N=C/c3ccc(C)cc3)cc2n2ccccc12	-11	7	-30	23	-5	84*
Cc1c(CCC(=O)NCCCCCC(=O)O)c(=O)oc2c(C)c3oc4c(c3cc12)CCCC4	11	-6	33	20	-5	11
COc1cc(NC(=O)c2cccc3c(-c4cccnc4)coc23)cc(OC)c1OC	10	.	-24	?	-14	99*
COc1cc(NC(=O)C2=C(N3CCOCC3)/C(=C\c3ccc(Br)cc3)CC2)cc(OC)c1OC	6	3	12	23	-4	13
Cc1cccc(-c2ccc([N+](=O)[O-])cc2CN2CCN(c3ncc(Cc4ccccc4)cn3)CC2)c1	.	.	-3	.	.	.
O=C(c1cc(C2CC2)nn1-c1ccccc1)N1CCN(S(=O)(=O)c2ccccc2F)CC1	15	.	18	-4	-2	11
COc1cc(C2c3cc4c(cc3OC(NNC(N)=O)C2C)OCO4)cc(OC)c1OC (stereo unspecified)	51*	49	26	-8	-29	-19
CC(C)CN(C(=O)COC(=O)C12CC3CC(CC(C3)C1)C2)c1c(N)n(Cc2ccccc2)c(=O)[nH]c1=O	7	88*	5	4	-11	41
COc1ccc(C)cc1Nc1nc(N)c2cc(OC)c(OC)cc2n1	-19	74*	8	0	-6	84*
C[C@@H]1CN([C@H](C)CO)C(=O)CCCn2nncc2CO[C@@H]1CN(C)C(=O)NC1CCCCC1	9	.	1	-7	-3	-22
O=C1CC(N(CCc2ccccc2)C(=S)Nc2ccccc2)C(=O)N1c1ccc(Br)cc1 (stereo unspecified)	11	-10	-30	27	-8	54*
SMILES	CF NFkB inh	MITF TRPM1 inh	HIF-2a block	Shn3 inh set2	KKLEB tox	Peg3 prom inh
CN(C)S(=O)(=O)c1ccc(Cl)c(C(=O)Nc2nc3ccccc3[nH]2)c1	-4	0	-40	1	6	-8
C=CCOC(=O)c1[nH]c2c(c1C)C(=O)CC(c1cc(OC)c(OC)c(OC)c1)C2 (stereo unspecified)	-2	33	-6	88*	3	17
Cc1cccc(C)c1-n1nnnc1C(c1ccccc1OC(F)(F)F)N1CCN(C/C=C/c2ccccc2)CC1 (stereo unspecified)	11	.	5	42	-12	1
NNC(=O)c1ccncc1	-14	-1	-2	7	-85*	-12
CC1(C(=O)NS(=O)(=O)c2ccccc2Cl)CCN1C(=O)COc1ccc(Cl)cc1 (stereo unspecified)	20	.	5	7	7	1
O=C(NCc1cccc(C(F)(F)F)c1)c1csc([C@H]2C[C@H](O)[C@@H](CO)O2)n1	-6	.	6	-3	1	1
O=C(Nc1cccc(S(=O)(=O)N2CCCCC2)c1)c1ccccc1NS(=O)(=O)c1ccc(F)cc1	44	18	4	21	-19	37
O=C(c1ccc(Cl)cc1Cl)N1CCOCC1	11	-5	8	-3	5	5
Oc1ccc(N=Nc2n[nH]c(-c3ccc(Br)cc3)n2)cc1	-13	-10	-95	-18	33	86*
O=C(O)c1ccc(N/N=C/c2ccncc2)cc1	-2	8	-33	-4	4	-11
CS(=O)(=O)Nc1ccc([N+](=O)[O-])cc1Oc1ccccc1	69*	11	32	13	-3	10
COc1ccc(C=CC(=O)c2ccc3cc(OC)c(OC)cc3c2)cc1OC	36	.	3	55	-13	92*
FC(F)(F)c1cccc(Oc2nc(-c3ccccc3)nnc2C(F)(F)F)c1	-3	0	7	-2	-3	6
Cc1nn(C(C)C)c(C)c1CN1CCC(C(=O)Nc2cccc(-c3cccc(F)c3)c2)CC1	31	61*	0	14	-5	89*
Cc1ccc(C)c(NC(=O)/C(C#N)=C/c2cn(CC(=O)NCc3ccco3)c3ccccc23)c1	28	57	5	57	-45	51*
CCOC(=O)N1CCN(C(=O)C2CCN(C(=O)c3ccccc3C)CC2)CC1	36	74*	2	93*	-13	107*
C=CCn1c(SCC(=O)Nc2sccc2C(N)=O)nc2sc(CC)cc2c1=O	-14	34	-3	76	-4	57*
CC(C)C[C@H]1CNC(=S)N1C[C@H]1CCCN1C[C@H](Cc1ccc(O)cc1)N1C[C@H](Cc2ccc(O)cc2)N(CC2CCCCCC2)C1=S	71*	.	-19	5	-59*	101*
Cc1sc(NC(=S)NC(=O)CCc2ccccc2)c(C(N)=O)c1C	50*	27	-7	-1	-28	-2
CC1=CC(Cc2ccccc2)N(C)C(C(N)=O)C1 (stereo unspecified)	-9	.	-1	7	-11	9
CC1(C(=O)NS(=O)(=O)c2cccc(F)c2)CCN1C(=O)CC1CCCCC1 (stereo unspecified)	11	.	1	8	4	11
